# PubChem BioAssay (NCI)
# This is part of a sample that, as a whole, favours compounds with a hit. Of some 83,000 tested, about 20% had one in any assay.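 Treatment: one concentration, 48 hours, 96-well format. Scoring: percent growth, with anything below 10 considered active.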 Active and inactive are the calls of the source.
# Test system: M14 melanoma
# Experiment: NCI-60 one-dose screen, 48 h (100 = growth as untreated, 0 = no growth, -100 = all killed)
# Details: 10 µM
# Experimental: Growth inhibition of the M14 human tumor cell line is measured as a screen for anti-cancer activity. Cells are grown in 96 well plates and exposed to the test compound for 48 hours. Compounds are tested at a single concentration, which is 10^-5 M for most compounds. The reported endpoint is percent growth (GI% or GIPRCNT), where numbers from 0 - 100% represent growth inhibition, and numbers from -100% - 0 represent cell death. For example, a value of 40 represents 60% growth inhibition. A value of 0 means no net growth occurred over the course of the experiment. A value of -40 indicates 40% of cells at the beginning of the experiment died by the end of the experiment. A value of -100 means all cells are dead at the end of the experiment.
# NCI-60 Human Tumor Cell Lines Screen was performed using the standard one-dose NCI protocol, which is described in more detail at https://dtp.cancer.gov/discovery_development/nci-60/default.htm.
# Compounds with GIPRCNT values below 10 were considered active. Activity score was based on GIPRCNT using the following formula: […]
# Score is 0 for GIPRCNT values of 100 or above, 50 for GIPRCNT values of 0, and 100 for GIPRCNT values of -100.
row,SMILES,growth
1,CC(=O)c1c[nH]c2ccccc12,102% (inactive)
2,COC(=O)Nc1nc2ccc(C(=O)c3ccc(F)cc3)cc2[nH]1,15.6% (inactive)
3,Nc1nc(OCc2ccccc2)c2[nH]cnc2n1,90.6% (inactive)
4,CC1(C(N)=O)CCC(C(=O)O)C1(C)C (stereo not given),108% (inactive)
5,O=C(O)CSCSCC(=O)O,108% (inactive)
6,CC(=O)OCC(=O)[C@@]1(O)CC[C@H]2[C@@H]3CC[C@@H]4C[C@H](O)CC[C@]4(C)[C@H]3C(=O)C[C@@]21C,110% (inactive)
7,CCN(CC)CCCC(C)Nc1ccnc(/C=C/c2ccc(Cl)cc2)c1 (stereo not given),-85.9% (active)
8,CCOC(=O)C1OC1c1ccccc1 (stereo not given),97.8% (inactive)
9,COC(=O)Nc1cccc(Cl)c1OC,110% (inactive)
10,O=C1c2ccccc2C(=O)c2c1ccc(C(=O)O)c2[N+](=O)[O-],87.2% (inactive)
11,Cc1cc(C(C)(C)C)cc(C)c1Br,98.5% (inactive)
12,NC(C(=O)O)c1ccc([N+](=O)[O-])cc1 (stereo not given),99% (inactive)
13,CN(C)C(=O)Oc1cccc([N+](C)(C)C)c1,126% (inactive)
14,CCCCC(CC)COC(C)=O (stereo not given),102% (inactive)
15,Cc1cc2nc(CO)[nH]c2cc1C,107% (inactive)
16,Clc1ccc(-c2n[nH]c3c2Cc2ccccc2-3)cc1Cl,100% (inactive)
17,O=C(NCc1ccco1)Nc1c(Cl)cc(Cl)cc1Cl,99.3% (inactive)
18,CC1OC(Oc2c(-c3ccc(O)c(O)c3)oc3cc(O)cc(O)c3c2=O)C(O)C(O)C1O (stereo not given),106% (inactive)
19,O=C(NC1CCCCC1)OCc1c(COC(=O)NC2CCCCC2)c(-c2ccc(Cl)c(Cl)c2)n2c1CCC2,21.6% (inactive)
20,CCCNc1ccc(C2=NCCCN2)cc1,96.1% (inactive)

row,SMILES,growth
1,O=C(/C=C/C(=O)c1ccccc1)c1ccccc1,111% (inactive)
2,Clc1ccc(-c2nnc(-c3cccc4ccccc34)o2)cc1,103% (inactive)
3,Cc1ccc(O)c(C(=O)c2ccccc2)c1,95.8% (inactive)
4,Cc1cc(/C=C/c2ccc3cc(N(C)C)ccc3[n+]2C)c(C)n1-c1ccccc1,-71.3% (active)
5,CC1(O)OC(COc2ccc(Cl)cc2)COC1O (stereo not given),109% (inactive)
6,CCCCCCCCO,105% (inactive)
7,CC(C)NC(=O)OCc1c(COC(=O)NC(C)C)c(-c2ccc(Cl)c(Cl)c2)n2c1SCC2,50.3% (inactive)
8,C=CCNc1nnc(C)s1,103% (inactive)
9,CC(=O)c1ccc(C)c(N)c1,92.5% (inactive)
10,CCc1nc(N)nc(N)c1-c1ccc(Cl)cc1,40.9% (inactive)
11,CCCC(=O)Nc1ccc2c(c1)CN1C(=O)c3ccccc3C1=N2,113% (inactive)
12,CCOC(=O)C(=O)C=P(c1ccccc1)(c1ccccc1)c1ccccc1,109% (inactive)
13,Cc1ccc(Cl)cc1NC(=O)N(C)CCO,107% (inactive)
14,O=[N+]([O-])c1ccc(Sc2ccncn2)c([N+](=O)[O-])c1,8.79% (active)
15,S=c1[nH]ccn1-c1ccccc1Cl,108% (inactive)
16,C1CNC(C2=NCCN2)=N1,103% (inactive)
17,Oc1ccc(N=Nc2ccc(Br)cc2)c(O)c1,-19.2% (active)
18,CCCCNC1(C#N)CCN(Cc2ccccc2)CC1,76.6% (inactive)
19,CC(O)COc1ccc(-c2ccccc2)cc1 (stereo not given),108% (inactive)
20,CCOC(=O)c1coc(C(=O)OCC)c1C(=O)OCC,120% (inactive)
